Among the data in PubChem BioAssay are growth inhibition, inhibition and outcome values, retold here.

In general, inhibition refers to the change of the read-out against control, counted positive when it falls.

A number with no mark means an inactive call. For some of these results: Results with a measured potency or affinity are listed apart. Active and inactive are the calls of the source. Unless noted, no rule for the calls is given here.

A short description of experiment [1]: antimalarial activity against Dd2 strain (AID 2302;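 active = growth inhibition above 50% at the single 2 µM test dose, taken to imply half-maximal potency below 2 µM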;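 also: 0% = DMSO untreated growth and 100% = chloroquine plus artemisinin killed control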). The note with it: P. falciparum Dd2 in RBCs, LDH growth readout, 72 h; at 2 µM; active compounds read high.
Experiment [2] can be described thus: HepG2 cytotoxicity, primary screen, cytotoxicity control for P. falciparum antimalarial project, cell-based, ATP luminescence (AID 2303;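 active = inhibition above 50%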;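 also: 0% = DMSO wells and 100% = digitonin-killed cells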). Particulars: HepG2 viability, 24-48 h, at 10 µM, active compounds read high.
The target of experiment [3] is L-lactate dehydrogenase (Plasmodium falciparum (isolate CDC / Honduras)) (UniProt Q27743). Nature of the experiment: PfLDH activity inhibition – cell lysate, 3D7 strain, counter-screen for P. falciparum growth inhibition project (AID 2304).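 Also: 0% = vehicle and 100% = reference inhibitor.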 The note with it: P. falciparum 3D7 crude extract, LDH APAD/NBT absorbance; at 2 µM; active compounds read high. (The purpose of a counterscreen is to sort out artefacts and off-target activity.)
Sequence of L-lactate dehydrogenase (Plasmodium falciparum (isolate CDC / Honduras)) (Q27743 whole entry, looked up): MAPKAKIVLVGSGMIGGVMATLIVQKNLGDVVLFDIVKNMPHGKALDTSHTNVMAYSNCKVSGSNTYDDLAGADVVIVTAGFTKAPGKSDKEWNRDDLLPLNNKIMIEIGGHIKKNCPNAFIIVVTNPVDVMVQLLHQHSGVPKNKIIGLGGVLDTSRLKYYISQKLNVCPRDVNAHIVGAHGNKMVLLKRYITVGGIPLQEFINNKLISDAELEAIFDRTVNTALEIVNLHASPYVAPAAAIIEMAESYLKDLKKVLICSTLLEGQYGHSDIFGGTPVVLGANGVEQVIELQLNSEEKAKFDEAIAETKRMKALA

The nature of experiment [4]: inhibition of 3D7 malaria parasite growth – strain 3D7 (AID 2306).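 Also: 0% = DMSO wells and 100% = chloroquine plus artemisinin control wells.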 The note with it: P. falciparum 3D7 erythrocytic growth, LDH absorbance, 72 h; at 2 µM; active compounds read high.
For experiment [5], the target named is Calcium-dependent protein kinase 1 (Plasmodium falciparum (isolate 3D7)) (UniProt P62344). Nature of the experiment: PfCDPK1 kinase inhibitors, biochemical, TCAMS library (AID 1159585; cut-off not given, nearly all actives have IC50 up to about 0.98 µM;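 also: inhibitors leave more ATP so luminescence rises with inhibition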). The note with it: recombinant PfCDPK1, Kinase-Glo ATP depletion luminescence. On the technique in general: Kinase-Glo measures the ATP left after a reaction by luminescence.
Sequence of Calcium-dependent protein kinase 1 (Plasmodium falciparum (isolate 3D7)) (P62344 whole entry, looked up): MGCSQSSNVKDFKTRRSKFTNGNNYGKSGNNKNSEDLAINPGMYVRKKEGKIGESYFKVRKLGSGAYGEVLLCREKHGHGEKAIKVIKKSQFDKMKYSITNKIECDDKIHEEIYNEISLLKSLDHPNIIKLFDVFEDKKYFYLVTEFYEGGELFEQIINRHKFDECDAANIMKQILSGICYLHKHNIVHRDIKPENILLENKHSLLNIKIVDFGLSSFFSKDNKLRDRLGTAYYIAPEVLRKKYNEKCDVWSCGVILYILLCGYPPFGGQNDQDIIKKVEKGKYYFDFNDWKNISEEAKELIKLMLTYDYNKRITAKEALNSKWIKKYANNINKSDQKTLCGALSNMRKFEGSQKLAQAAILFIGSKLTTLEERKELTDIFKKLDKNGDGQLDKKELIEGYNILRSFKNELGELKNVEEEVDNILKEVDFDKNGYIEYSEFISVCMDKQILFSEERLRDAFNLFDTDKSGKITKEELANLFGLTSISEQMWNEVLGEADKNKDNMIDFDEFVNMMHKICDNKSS
Experiment [6] concerns the target Plasmodium falciparum protein kinase 6 (PK6, PF3D7_1337100) (UniProt Q8IDW1). Description: PfPK6 kinase inhibitors, biochemical, TCAMS library (AID 1159586). The note with it: recombinant PfPK6, Kinase-Glo ATP depletion luminescence.
In experiment [7] the target is Protein kinase 7 (PK7), Plasmodium falciparum 3D7 (PF3D7_0213400) (UniProt Q7YTF7). Nature of the experiment: inhibition of Plasmodium PK7 catalytic activity – biochemical, TCAMS antimalarial set, Kinase-Glo luminescence (AID 1159587). The note with it: recombinant PfPK7, Kinase-Glo ATP depletion luminescence.
Sequence of Protein kinase 7 (PK7), Plasmodium falciparum 3D7 (PF3D7_0213400) (Q7YTF7 1-343): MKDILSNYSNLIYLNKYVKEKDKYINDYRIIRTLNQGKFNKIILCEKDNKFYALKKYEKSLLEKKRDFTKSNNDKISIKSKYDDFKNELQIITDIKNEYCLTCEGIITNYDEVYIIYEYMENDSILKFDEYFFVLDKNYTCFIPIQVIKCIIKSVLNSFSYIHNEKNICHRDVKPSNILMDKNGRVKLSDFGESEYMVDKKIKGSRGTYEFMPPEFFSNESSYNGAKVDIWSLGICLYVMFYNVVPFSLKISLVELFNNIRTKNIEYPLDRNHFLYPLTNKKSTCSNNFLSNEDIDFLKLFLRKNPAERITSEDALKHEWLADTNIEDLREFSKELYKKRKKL
For experiment [8], the target named is Calcium-dependent protein kinase 4 (Plasmodium falciparum (isolate 3D7)) (UniProt Q8IBS5). Nature of the experiment: PfCDPK4 kinase inhibitors, biochemical, TCAMS library (AID 1159588; cut-off not given, nearly all actives have IC50 up to about 0.91 µM). Particulars: recombinant PfCDPK4, Kinase-Glo ATP depletion luminescence.
Sequence of Calcium-dependent protein kinase 4 (Plasmodium falciparum (isolate 3D7)) (Q8IBS5 whole entry, looked up): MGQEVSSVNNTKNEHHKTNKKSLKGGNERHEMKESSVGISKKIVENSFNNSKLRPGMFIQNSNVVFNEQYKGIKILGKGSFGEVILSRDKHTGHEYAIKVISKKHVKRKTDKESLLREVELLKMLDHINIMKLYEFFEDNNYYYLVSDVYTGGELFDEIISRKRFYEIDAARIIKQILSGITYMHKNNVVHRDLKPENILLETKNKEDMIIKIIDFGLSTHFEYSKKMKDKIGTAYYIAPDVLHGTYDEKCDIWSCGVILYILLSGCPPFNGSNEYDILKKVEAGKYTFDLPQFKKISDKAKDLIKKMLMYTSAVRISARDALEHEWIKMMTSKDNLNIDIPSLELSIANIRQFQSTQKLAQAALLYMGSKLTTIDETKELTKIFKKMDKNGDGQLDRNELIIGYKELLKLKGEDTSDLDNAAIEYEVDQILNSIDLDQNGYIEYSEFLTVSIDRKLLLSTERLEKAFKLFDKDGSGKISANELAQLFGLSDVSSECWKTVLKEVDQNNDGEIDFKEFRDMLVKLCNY

Sequence of Plasmodium falciparum protein kinase 6 (PK6, PF3D7_1337100) (Q8IDW1 1-305): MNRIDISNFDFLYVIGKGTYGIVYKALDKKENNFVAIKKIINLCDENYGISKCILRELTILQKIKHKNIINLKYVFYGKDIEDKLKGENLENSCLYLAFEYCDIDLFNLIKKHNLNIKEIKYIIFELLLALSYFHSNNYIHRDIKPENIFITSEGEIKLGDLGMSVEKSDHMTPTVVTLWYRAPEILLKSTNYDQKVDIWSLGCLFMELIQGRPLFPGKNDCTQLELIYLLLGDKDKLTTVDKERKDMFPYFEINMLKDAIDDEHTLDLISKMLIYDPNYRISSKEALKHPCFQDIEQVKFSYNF

For `CCCC(CNCc1ccc(Cl)c(C(F)(F)F)c1)CNc1nc2ccncc2[nH]1` (stereo not given), the growth inhibition in experiment [1] was 8%; in experiment [4], 99% (active). The inhibition in experiment [2] was 26%; in experiment [3], -1%. Further, the outcome in experiment [5], in experiment [6], in experiment [7] and in experiment [8] was inactive.
On to `Cc1ccc(C)c(Cn2c(N3CCC(C(=O)NCc4cccs4)CC3)nc3ccccc32)c1`, for which the growth inhibition in experiment [1] was 73% (active); in experiment [4] it was 89% (active). Also, the values for the inhibition in experiment [2] and in experiment [3] were -2% and -6%, respectively. The outcome in experiment [5], in experiment [6], in experiment [7] and in experiment [8] was inactive.
Consider `CN(C)c1ccc(-c2csc(C(=O)NCC3CCN(CCC(C)(C)C)C3)c2)cc1` (stereo not given), for which the growth inhibition is 16% in experiment [1] and 87% (active) in experiment [4]. Also, the inhibition in experiment [2] is 29%; in experiment [3], 4%. Moreover, the outcome in experiment [5], in experiment [6], in experiment [7] and in experiment [8] was inactive.
Consider `O=C(Nc1ccc(C(=O)N(Cc2ccc3c(c2)OCO3)C2CCCC2)cc1)c1cccs1`, for which the growth inhibition in experiment [1] was 95% (active); in experiment [4] it was 97% (active). The inhibition in experiment [2] is 14%; in experiment [3] it was 4%. The outcome in experiment [5], in experiment [6], in experiment [7] and in experiment [8] was inactive.
For `O=C1OC(c2ccccc2)(c2ccccn2)CN1C1CCN(Cc2cccn2-c2ccc(Cl)cc2)CC1` (stereo not given), the values for the growth inhibition in experiment [1] and in experiment [4] were 98% (active) and 99% (active), respectively. In addition, the inhibition was 21% in experiment [2] and -5% in experiment [3]. Besides, the result in experiment [5], in experiment [6], in experiment [7] and in experiment [8] was inactive.
Turning to `Cc1ccc(NC(C)C(=O)Nc2ccc(C#N)cc2)cc1S(=O)(=O)N1CCCCC1` (stereo not given), the growth inhibition in experiment [1] and in experiment [4] was 92% (active) throughout. Further, the inhibition in experiment [2] is 11%; in experiment [3], 1%. The outcome in experiment [5], in experiment [6], in experiment [7] and in experiment [8] was inactive.
Turning to `CN(C)S(=O)(=O)c1ccc(N2C(=O)[C@@H]3[C@H](C2=O)[C@@]2(c4ccccc4)C(=O)[C@]3(c3ccccc3)C(c3ccccc3)=C2c2ccccc2)cc1`, the growth inhibition in experiment [1] was 63% (active); in experiment [4], 92% (active). Besides, the results for the inhibition in experiment [2] and in experiment [3] were -10% and 3%, respectively. The outcome in experiment [5], in experiment [6], in experiment [7] and in experiment [8] was inactive.
For the molecule `COCCNCc1ccc(-c2ccc(CNc3ccc4ncccc4c3)cc2)cc1`, the values for the growth inhibition in experiment [1] and in experiment [4] were 4% and 85% (active), respectively. Moreover, the inhibition is 41% in experiment [2] and -4% in experiment [3]. In addition, the result in experiment [5], in experiment [6], in experiment [7] and in experiment [8] was inactive.
Take `Cc1ccc(F)c(OCC2CCCN(c3ccc(C(=O)NC4CC4)cn3)C2)c1` (stereo not given): the figures for the growth inhibition in experiment [1] and in experiment [4] were 94% (active) and 96% (active), respectively. Moreover, the inhibition in experiment [2] is 3%; in experiment [3], -3%. Besides, the result in experiment [5], in experiment [6], in experiment [7] and in experiment [8] was inactive.
On to `O=C(COc1cccc([N+](=O)[O-])c1)Nc1ccc(-c2nc3ccccc3[nH]2)cc1`, for which the growth inhibition was 5% in experiment [1] and 99% (active) in experiment [4]. In addition, the inhibition was 12% in experiment [2] and 7% in experiment [3]. The result in experiment [5], in experiment [6], in experiment [7] and in experiment [8] was inactive.
`CN(c1ccc(NC(=O)Nc2cc(C(F)(F)F)ccc2F)cc1)c1ccnc(NCCN2CCCC2)n1`: the values for the growth inhibition in experiment [1] and in experiment [4] were 1% and 93% (active), respectively. For the same molecule, the inhibition in experiment [2] is 94% (active); in experiment [3] it was -2%. Besides, the outcome in experiment [5], in experiment [6], in experiment [7] and in experiment [8] was inactive.
Consider `COc1ccc2ncc(F)c(CCN3[C@@H]4CC[C@H]3CC(NCc3cc5c(cn3)OCS5)C4)c2n1` (stereo not given in full), for which the growth inhibition was 48% in experiment [1] and 95% (active) in experiment [4]. For the same molecule, the inhibition is 15% in experiment [2] and -2% in experiment [3]. Moreover, the result in experiment [5], in experiment [6], in experiment [7] and in experiment [8] was inactive.
On to `CC(C)Cc1nc(N2CCOCC2)c2nnn(Cc3ccccc3)c2n1`, for which the growth inhibition in experiment [1] is 76% (active); in experiment [4], 98% (active). The inhibition in experiment [2] is 7%; in experiment [3] it was -2%. The outcome in experiment [5], in experiment [6], in experiment [7] and in experiment [8] was inactive.
Turning to `CCN(CC)CCCC(C)Nc1c2cc(OC)ccc2nc2cc(Cl)c([N+](=O)[O-])cc12` (stereo not given), the growth inhibition in experiment [1] is 89% (active); in experiment [4], 100% (active). Also, the inhibition in experiment [2] was 12%; in experiment [3] it was 2%. For the same molecule, the outcome in experiment [5], in experiment [6], in experiment [7] and in experiment [8] was inactive.
Turning to `COc1ccc2nccc([C@@H](O)CN3CCC(NCc4nc5cc(F)ccc5o4)CC3)c2c1`, the growth inhibition is 12% in experiment [1] and 102% (active) in experiment [4]. Also, the inhibition is 14% in experiment [2] and -8% in experiment [3]. The outcome in experiment [5], in experiment [6], in experiment [7] and in experiment [8] was inactive.
On to `COc1cc(CNCCC(C)C)ccc1OCc1cccc(COc2ccc(CNCCC(C)C)cc2OC)c1`, for which the growth inhibition in experiment [1] is 20%; in experiment [4] it was 99% (active). Moreover, the values for the inhibition in experiment [2] and in experiment [3] were 97% (active) and 6%, respectively. For the same molecule, the outcome in experiment [5], in experiment [6], in experiment [7] and in experiment [8] was inactive.
As to `CSc1ccc(NC(=O)Nc2cc(C)nc3ccccc23)cc1`, the growth inhibition in experiment [1] is 23%; in experiment [4], 100% (active). Also, the results for the inhibition in experiment [2] and in experiment [3] were 7% and 1%, respectively. In addition, the result in experiment [5], in experiment [6], in experiment [7] and in experiment [8] was inactive.
For `Cc1ccc(CN2CCCN(Cc3cccc(C(=O)Nc4ccc(C(C)(C)C)cc4)c3)CC2)s1`, the growth inhibition is 4% in experiment [1] and 85% (active) in experiment [4]. For the same molecule, the inhibition is 31% in experiment [2] and -5% in experiment [3]. Moreover, the result in experiment [5], in experiment [6], in experiment [7] and in experiment [8] was inactive.
Consider `CCNc1cc(C)nc(Nc2ccc(NC(=O)c3ccccc3)cc2)n1`, for which the figures for the growth inhibition in experiment [1] and in experiment [4] were 63% (active) and 102% (active), respectively. The inhibition in experiment [2] is 41%; in experiment [3], -1%. In addition, the result in experiment [5], in experiment [6], in experiment [7] and in experiment [8] was inactive.
For the molecule `O=S(=O)(NC1=NCCC1)c1cccc(Nc2nc(C(F)(F)F)nc3ccccc23)c1`, the results for the growth inhibition in experiment [1] and in experiment [4] were 8% and 83% (active), respectively. Besides, the results for the inhibition in experiment [2] and in experiment [3] were 6% and 0%, respectively. The outcome in experiment [5], in experiment [6], in experiment [7] and in experiment [8] was inactive.
